This is an account of results in PubChem BioAssay (NCI).

SMILES strings stand for the structures. This is part of a sample that, as a whole, favours compounds with a hit. Of some 79,000 tested, about 15% had one in any assay. Values without a mark were called inactive. Active and inactive are the calls of the source. Cut-off read from the data, not from the text of the source: active = growth inhibition above about 70%; inactive = the rest.

Assay [1] in a line: NCI Yeast Anticancer Drug Screen. Data for the rad50 strain (AID 155).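 Note: 0% = growth of vehicle-only cultures of the same strain.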 To be noted: S. cerevisiae rad50 strain growth inhibition; at 50.0 µM; stronger effect = higher value. Put shortly: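 Relative growth inhibition (compound vs vehicle) was measured in yeast with a defined repair-gene alteration.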
A short description of assay [2]: NCI Yeast Anticancer Drug Screen. Data for the mec2-1 strain (AID 157). To be noted: S. cerevisiae mec2-1 strain, at 50.0 µM, stronger effect = higher value. The procedure, abridged:
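Cells of the genetically defined mec2-1 yeast strain are incubated with test compound. Inhibition of growth is calculated against vehicle-treated controls.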

Assay [3] is described as follows: NCI Yeast Anticancer Drug Screen. Data for the sgs1 mgt1 strain (AID 161).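 Note: 0% = growth of cultures given vehicle only.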 The conditions noted are these: S. cerevisiae sgs1 mgt1 strain, at 50.0 µM, stronger effect = higher value. Put shortly: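 Mutant yeast exposed to compound; growth scored against vehicle-only wells.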
Assay [4] can be described thus: NCI Yeast Anticancer Drug Screen. Data for the cln2 rad14 strain (AID 165).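 Note: 0% = growth equal to vehicle treated cultures.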 To be noted: S. cerevisiae cln2 rad14 strain, at 50.0 µM, stronger effect = higher value. Put shortly: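 The screen exposed genetically defined yeast (cln2 rad14) to test compounds and scored growth inhibition relative to vehicle-treated controls.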
The nature of assay [5]: NCI Yeast Anticancer Drug Screen. Data for the bub3 strain (AID 167). The conditions noted are these: S. cerevisiae bub3 mutant strain, at 50.0 µM, stronger effect = higher value. Put shortly:
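Screening used yeast with an engineered genetic alteration affecting cell cycle control. Compound-exposed cultures were compared with vehicle cultures, and reduced growth was taken as inhibition.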

Assay [6] can be described thus: NCI Yeast Anticancer Drug Screen. Data for the mlh1 rad18 strain (AID 175). The conditions noted are these: S. cerevisiae mlh1 rad18 strain growth inhibition; at 50.0 µM; stronger effect = higher value. The procedure, abridged:
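Compound-treated yeast growth, normalised to vehicle controls. Strain bears defined DNA repair mutations.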

As to `CCN=c1c([N+](=O)[O-])c(NC(=O)c2ccccc2)sn1CC`, the growth inhibition is -9.1% in assay [1]; -5.65% in assay [2]; -5.5% in assay [3]; 28% in assay [4]; -7.75% in assay [5]; -5.7% in assay [6].

On to `CCCSc1ncnc2c1ncn2COC(=O)NC`, for which the growth inhibition in assay [1] was 15.1%; in assay [2] it was -11.4%; in assay [3], 5.2%; in assay [4], 5.15%; in assay [5], 11.3%; in assay [6], -2.8%.

Consider `Cc1ccc(Cc2cc(=O)[nH]c(=S)[nH]2)cc1`, for which the growth inhibition is -1.05% in assay [1]; 4.05% in assay [2]; -6.15% in assay [3]; -26.9% in assay [4]; -11.6% in assay [5]; -3.35% in assay [6].

As to `CC(Oc1ccc([N+](=O)[O-])cc1)c1ccccc1` (stereo not given), the growth inhibition in assay [1] is -21.6%; in assay [2], -0.55%; in assay [3] it was -3.7%; in assay [4], -37.1%; in assay [5], -23.4%; in assay [6] it was 1.4%.

Regarding `COC(=O)CCc1cc(=O)oc2ccc3cc(CC(=O)OC)oc3c12`, the growth inhibition was 5.75% in assay [1]; -7.65% in assay [2]; 4.7% in assay [3]; -6.1% in assay [4]; -7.2% in assay [5]; 2.15% in assay [6].

Turning to `COC1N(C2C=CC(CO)O2)C(=O)NC(=O)C1(C)Br` (stereo not given), the growth inhibition in assay [1] is -4.8%; in assay [2] it was -18.1%; in assay [3], 2.8%; in assay [4] it was 2.75%; in assay [5], -17.8%; in assay [6], 15.8%.

With `Nc1nc2c(-c3ccc([N+](=O)[O-])cc3)nnn2c2cccc(Cl)c12`, the growth inhibition in assay [1] was -9.7%; in assay [2], -15.8%; in assay [3] it was -18.4%; in assay [4], 4.85%; in assay [5], -32.5%; in assay [6], -14.7%.

As to `CCOC(=O)C12CCCCC1=CC1(CC2)SCCS1` (stereo not given), the growth inhibition in assay [1] is -0.45%; in assay [2] it was -9.95%; in assay [3], -30.5%; in assay [4], -1.35%; in assay [5] it was 4.55%; in assay [6], -15.6%.

In the case of `CC1=C2CCOC2=Nc2ccccc2O1`, the growth inhibition is 15.8% in assay [1]; -6.3% in assay [2]; 11.3% in assay [3]; -1.8% in assay [4]; -14.6% in assay [5]; -6.2% in assay [6].

Take `Cc1ccc(/C=N/NC(=O)c2ccccc2NC(=O)c2ccccc2)cc1`: the growth inhibition in assay [1] was 57.4%; in assay [2] it was 80.6% (active); in assay [3], 85.4% (active); in assay [4], 62%; in assay [5], 70.8% (active); in assay [6], 69.8%.

Take `COC(=O)c1nc(NN)[nH]c(=O)c1C`: the growth inhibition in assay [1] was -2.1%; in assay [2] it was -21.1%; in assay [3] it was -27.6%; in assay [4] it was 3.35%; in assay [5], -26.6%; in assay [6], -15.1%.

As to `O=C(NC/C=C/Br)Oc1cccc2ccccc12`, the growth inhibition in assay [1] is -0.05%; in assay [2], 18.6%; in assay [3] it was 0.9%; in assay [4] it was 36.8%; in assay [5] it was 2.85%; in assay [6], 11.3%.

Turning to `O=C(/C=C/c1ccccc1)OCCCl`, the growth inhibition in assay [1] was -23.4%; in assay [2], -15.1%; in assay [3], -17.9%; in assay [4] it was -14.1%; in assay [5] it was -22.4%; in assay [6], -7.35%.

Regarding `CC(C)CSCC1OC(n2cnc3c(N)nccc32)C(O)C1O` (stereo not given), the growth inhibition in assay [1] is -6.15%; in assay [2], -13.8%; in assay [3], -7.85%; in assay [4], 10%; in assay [5], -12.7%; in assay [6], -20.4%.

`CCOC(=O)Oc1ccc(C(=O)NCCC(C)C)cc1OCC`: the growth inhibition in assay [1] is -11.8%; in assay [2], -10.3%; in assay [3] it was -8.1%; in assay [4], -69.2%; in assay [5], 25.8%; in assay [6], -6.8%.

As for `Cc1cc(C)c(/C=C\C(=O)c2ccccc2)c(C)c1`, the growth inhibition is 9.75% in assay [1]; -7.65% in assay [2]; -4.3% in assay [3]; -37.9% in assay [4]; 6.15% in assay [5]; -15.5% in assay [6].

Turning to `CCOC(=O)CCC(C(=O)OCC)c1nc2ccccc2[nH]c1=O` (stereo not given), the growth inhibition was 12.6% in assay [1]; 11.9% in assay [2]; 12.6% in assay [3]; -2.75% in assay [4]; 14.1% in assay [5]; 14.2% in assay [6].

With `Clc1ccccc1C(N1CCCCC1)N1CCCCC1`, the growth inhibition in assay [1] was 27.9%; in assay [2] it was 13.2%; in assay [3] it was 19.4%; in assay [4], 13.5%; in assay [5], 28%; in assay [6] it was 28.1%.

As to `C=C1C(=O)O[C@H]2C3OC3(C)CC/C=C(/C(=O)OC)[C@@H](OC(C)=O)[C@H](OC(=O)C3(C)OC3C)[C@H]12` (stereo not given in full), the growth inhibition in assay [1] is 12.6%; in assay [2], 31.8%; in assay [3] it was 13.5%; in assay [4], 22.4%; in assay [5] it was 5.55%; in assay [6], 8.85%.

Regarding `CCOC(=O)N1c2ccccc2SC1C#N` (stereo not given), the growth inhibition in assay [1] is 63.1%; in assay [2], 40.1%; in assay [3], 37.4%; in assay [4], 1.85%; in assay [5], 25.1%; in assay [6], 27.4%.
